In the experiment the target is Estrogen receptor (Homo sapiens) (UniProt P03372). Nature of the experiment: ERalpha ligand binders by competition, primary screen, cell-based, Cos7 ERalpha-GFP, flow cytometry (AID 1211).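 Also: 0% = DMSO vehicle wells and 100% = no E2-Alexa633 signal left.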 The conditions noted are these: fluorescent ligand competition, stronger effect = higher value. In general terms: In flow cytometry, cells or beads pass a laser one at a time.

Activity calls are given as the source filed them. No rule for the calls is given here.

Estrogen receptor (Homo sapiens), sequence (P03372 whole entry, looked up): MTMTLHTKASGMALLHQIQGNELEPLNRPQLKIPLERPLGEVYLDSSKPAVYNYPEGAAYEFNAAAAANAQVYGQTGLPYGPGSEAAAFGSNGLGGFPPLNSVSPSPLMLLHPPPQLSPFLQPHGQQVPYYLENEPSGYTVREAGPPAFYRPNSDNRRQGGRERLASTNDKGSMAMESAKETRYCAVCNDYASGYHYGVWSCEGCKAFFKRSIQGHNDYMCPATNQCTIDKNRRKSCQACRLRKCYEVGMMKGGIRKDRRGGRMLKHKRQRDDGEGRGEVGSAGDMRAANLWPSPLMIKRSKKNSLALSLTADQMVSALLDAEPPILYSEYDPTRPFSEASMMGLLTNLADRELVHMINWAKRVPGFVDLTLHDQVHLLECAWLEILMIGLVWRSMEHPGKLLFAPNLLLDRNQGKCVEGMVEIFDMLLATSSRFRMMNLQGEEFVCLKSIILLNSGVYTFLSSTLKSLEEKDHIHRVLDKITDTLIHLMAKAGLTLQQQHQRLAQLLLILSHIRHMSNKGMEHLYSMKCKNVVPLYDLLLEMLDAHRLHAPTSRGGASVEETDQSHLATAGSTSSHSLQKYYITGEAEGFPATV

With `FC(F)(F)c1ccc2c(c1)C1C=CCC1C(c1ccncc1)N2` (stereo unspecified), the inhibition of ligand binding was 61% (inactive) (at 10 µM) and 27% (binding inhibition, at 0.1 µM).
Taken in the same sequence, the figures for `O=c1nc2s/c(=C\c3ccco3)c(=O)n2nc1Cc1ccc(F)cc1` were 32% (inactive) and 61%.
Taken in the same sequence, the figures for `COc1ccc(N2C(=O)c3ccccc3NC2c2ccc(OC)c(COc3ccccn3)c2)cc1` (stereo unspecified) were 0% (inactive) and 22%.
For the compound `CC(O)C1CCC2C3CC[C@H]4CC(O)CCC4(C)C3CC3(OCCO3)C12C` (stereo partly specified), the inhibition of ligand binding was 33% (inactive) (at 10 µM) and 1% (binding inhibition, at 0.1 µM).
For the compound `COc1ccc(-c2nc(C(N)=O)c3[nH]c(=O)n(-c4cccc(Cl)c4)c3n2)cc1OC`, the inhibition of ligand binding was 0% (inactive) (at 10 µM) and 6% (binding inhibition, at 0.1 µM).
Taken in the same sequence, the figures for `C/C(N)=C(/C#N)C(=O)CSc1nnc(Cc2ccccc2F)n1N` were 0% (inactive) and 3%.
For `O=C(C1c2ccccc2C(=O)N2CCc3ccccc3C12)N1CCN(Cc2ccccc2)CC1` (stereo unspecified), in that order: 41% (inactive) and 12%.
Taken in the same sequence, the figures for `COc1ccc2nc3oc(C(=O)N4CCN(c5cccc(C(F)(F)F)c5)CC4)cc3cc2c1` were 45% (inactive) and 19%.
As for `O=c1cc(O)c2sc(Nc3ccc(F)cc3)nc2[nH]1`, the inhibition of ligand binding reads like this: (at 10 µM) 9% (inactive); (binding inhibition, at 0.1 µM) 48%.
For `Nc1ccc(N2CCN(C(=O)c3ccco3)CC2)cc1`, in that order: 28% (inactive) and 33%.
For `O=S(=O)(NCC(O)COCc1ccco1)c1cccs1` (stereo unspecified), the inhibition of ligand binding is 7% (inactive) (at 10 µM) and 4% (binding inhibition, at 0.1 µM).
Taken in the same sequence, the figures for `CN=c1scc(C)n1/N=C/c1ccc(O)cc1O` were 0% (inactive) and 3%.
For the compound `NC(=O)c1c(NC(=O)c2cccs2)sc2c1CCCCCC2`, the inhibition of ligand binding by setting is: (at 10 µM) 0% (inactive); (binding inhibition, at 0.1 µM) 22%.
Taken in the same sequence, the figures for `CCCc1cc(-n2ccnc2)n2c(nc3ccccc32)c1C#N` were 14% (inactive) and 50%.
On to `COc1ccc2c(c1)c1nc3ccccc3nc1n2CCCN1C(=O)c2ccccc2C1=O`, for which the inhibition of ligand binding is 46% (inactive) (at 10 µM) and 33% (binding inhibition, at 0.1 µM).
For `Cc1oc2c(C)c(O)ccc2c(=O)c1-c1ccc2ccccc2n1`, the inhibition of ligand binding reads like this: (at 10 µM) 20% (active); (binding inhibition, at 0.1 µM) 70%.
Taken in the same sequence, the figures for `O=C(CSc1ccc(Cl)cc1)c1ccco1` were 42% (inactive) and 65%.
For `ON=C1/C(=N\O)CC2(C/C1=N/O)OCCO2`, in that order: 33% (inactive) and 48%.
For `Cc1ccc(C2=Nc3ccccc3N=C(c3ccco3)C2)c(O)c1`, in that order: 2% (inactive) and 26%.
`CC(C)CN(C(=O)COC(=O)c1cc2c(s1)CCC2)C1CCS(=O)(=O)C1` (stereo unspecified): the inhibition of ligand binding (at 10 µM) was 47% (inactive) and the inhibition of ligand binding (binding inhibition, at 0.1 µM) turned out to be 21%.
For `Nc1ccc2nc(-c3ccc(N)c(Cl)c3)[nH]c2c1`, in that order: 31% (inactive) and 12%.
Consider `O=C(/C=C/c1ccc(O)cc1)c1ccc(O)cc1O`, for which the inhibition of ligand binding is 62% (inactive) (at 10 µM) and 18% (binding inhibition, at 0.1 µM).
Taken in the same sequence, the figures for `O=C1C2CC=C(Cl)CC2C(=O)N1CCCCCCN1C(=O)C2CC=C(Cl)CC2C1=O` (stereo unspecified) were 36% (inactive) and 34%.
As to `C=C(C)CNC(=S)NNC(=O)CCn1c2cc(Cl)ccc2c2ccc(Cl)cc21`, the inhibition of ligand binding is 60% (inactive) (at 10 µM) and 15% (binding inhibition, at 0.1 µM).
Taken in the same sequence, the figures for `C1CCC(c2nn3c(-c4n[nH]c5c4CCC5)nnc3s2)CC1` were 20% (inactive) and 5%.
Regarding `COC(=O)c1ccc2c(=O)n(CC3CCCO3)c(SCC(=O)Nc3ccccc3Cl)nc2c1` (stereo unspecified), the inhibition of ligand binding was 45% (inactive) (at 10 µM) and 37% (binding inhibition, at 0.1 µM).
Turning to `COc1cccc(-n2nnnc2SCC(=O)Nc2ccc(C(C)=O)cc2)c1`, the inhibition of ligand binding reads like this: (at 10 µM) 38% (inactive); (binding inhibition, at 0.1 µM) 45%.
For `O=C1Nc2ccccc2SC(c2ccccc2)C1O` (stereo unspecified), in that order: 26% (inactive) and 46%.
Taken in the same sequence, the figures for `CCOC(=O)CN1C(c2ccc(O)cc2)Nc2ccc(Br)cc2C1c1ccccc1` (stereo unspecified) were 24% (inactive) and 11%.
Taken in the same sequence, the figures for `Oc1ccc(-c2nccc(-c3cccs3)n2)cc1` were 40% (inactive) and 28%.
As to `O=C1CC(=O)N2N=C(c3ccc([N+](=O)[O-])cc3)SC2=N1`, the inhibition of ligand binding (at 10 µM) is 38% (inactive) and the inhibition of ligand binding (binding inhibition, at 0.1 µM) was 8%.
`Nc1cc2sc(-c3ccc(C(=O)O)cc3)nc2cc1Cl`: the inhibition of ligand binding by setting is: (at 10 µM) 24% (inactive); (binding inhibition, at 0.1 µM) 49%.
As for `O=C(NCCN1CCOCC1)c1cnn2c(-c3ccccc3)cc(-c3ccccc3)nc12`, the inhibition of ligand binding (at 10 µM) was 0% (inactive) and the inhibition of ligand binding (binding inhibition, at 0.1 µM) was 8%.
In the case of `Cc1cc(C)c(C(=O)COc2cccnc2[N+](=O)[O-])cc1C`, the inhibition of ligand binding was 19% (inactive) (at 10 µM) and 30% (binding inhibition, at 0.1 µM).
For `COc1ccc(NC(=O)C(NC(=O)c2ccc(=O)[nH]c2)c2ccc(C)cc2)cc1` (stereo unspecified), in that order: 4% (inactive) and 13%.
For `CCc1ccc(-c2nn(-c3ccccc3)cc2CSC(=N)N)cc1`, in that order: 22% (inactive) and 45%.
For `COc1cc(C(C#N)N2N=C(c3ccccc3)CC2c2ccccc2)ccc1O` (stereo unspecified), in that order: 3% (inactive) and 3%.
Regarding `COc1cc(/C=N/N2CCN(C3c4ccccc4-c4ccccc43)CC2)ccc1O`, the inhibition of ligand binding runs as follows: (at 10 µM) 36% (inactive); (binding inhibition, at 0.1 µM) 15%.
Taken in the same sequence, the figures for `C=CCn1c(COc2cccc(C)c2)nnc1SCC(=O)NC(=O)NCc1ccco1` were 9% (inactive) and 31%.
Consider `O=C(CSc1nc2ccccc2c(=O)[nH]1)c1ccc(O)c(O)c1`, for which the inhibition of ligand binding (at 10 µM) was 14% (inactive) and the inhibition of ligand binding (binding inhibition, at 0.1 µM) was found to be 5%.
`COc1ccc(C2Nc3ccccc3C(=O)N2c2ccc(C)cc2)cc1COc1ccccn1` (stereo unspecified): the inhibition of ligand binding is, setting by setting: (at 10 µM) 27% (inactive); (binding inhibition, at 0.1 µM) 11%.
Regarding `Cc1noc(C)c1S(=O)(=O)N(CC(=O)O)c1ccc2c(c1)OCO2`, the inhibition of ligand binding (at 10 µM) is 0% (inactive) and the inhibition of ligand binding (binding inhibition, at 0.1 µM) came out at 3%.
Taken in the same sequence, the figures for `O=C(CSc1nc2scc(-c3ccco3)c2c(=O)n1-c1ccccc1)NCC1CCCO1` (stereo unspecified) were 0% (inactive) and 21%.

The values are drawn from PubChem BioAssay AID1211 (NMMLSC, 2008).
